Key:
Test in all cases: DAPPL (digital affinity profiling via proximity ligation, sequencing); 10 mM Tris-HCl pH 7.5, 50 mM NaCl, 1 mM DTT, 4% glycerol, room temperature, 30 min; GST-TFs on glutathione beads, 16-mer random dsDNA library, 0.1% formaldehyde crosslink after washing; high values mean tight binding
Settings in all cases: protein: recombinant; tags: N-terminal GST; dsDNA, one strand shown
ERF = molecular target: T1, ERF (Homo sapiens, UniProt P50548 1-548)
T1 sequence: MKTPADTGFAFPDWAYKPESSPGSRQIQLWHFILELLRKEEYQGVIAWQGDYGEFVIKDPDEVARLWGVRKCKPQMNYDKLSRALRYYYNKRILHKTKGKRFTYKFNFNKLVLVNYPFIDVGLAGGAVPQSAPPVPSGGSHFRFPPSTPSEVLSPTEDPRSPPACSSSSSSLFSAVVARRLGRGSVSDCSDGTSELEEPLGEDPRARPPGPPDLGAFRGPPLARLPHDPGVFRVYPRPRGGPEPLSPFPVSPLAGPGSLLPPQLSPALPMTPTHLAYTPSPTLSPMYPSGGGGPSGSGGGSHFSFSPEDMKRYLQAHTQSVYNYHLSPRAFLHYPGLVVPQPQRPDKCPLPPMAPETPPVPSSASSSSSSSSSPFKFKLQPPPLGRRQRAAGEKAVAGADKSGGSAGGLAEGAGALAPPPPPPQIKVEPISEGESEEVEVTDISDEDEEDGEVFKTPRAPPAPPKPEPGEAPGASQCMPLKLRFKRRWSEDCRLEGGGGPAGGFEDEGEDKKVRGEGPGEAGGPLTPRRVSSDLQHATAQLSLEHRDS
How it was run: (§1)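 In yeast, human transcription factors were expressed with a GST fusion, then pulled down on glutathione beads and given DNA barcodes. Pooled with a tag-only sample, they were exposed to 200 nmole of a 16-mer random double-stranded DNA library (Tris/NaCl/DTT/glycerol buffer, room temperature, 30 min), washed, crosslinked with 0.1% formaldehyde, proximity-ligated using BsaI/T4 ligase for 1 h at 37 °C, PCR-amplified and read on an Illumina NextSeq500. Each hexamer's frequency of reads for a factor, divided by the matching frequency for the tag-only sample, gives the binding signal.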

ETV3L = molecular target: T2, ETV3L (Homo sapiens, UniProt Q6ZN32 1-361)
T2 sequence: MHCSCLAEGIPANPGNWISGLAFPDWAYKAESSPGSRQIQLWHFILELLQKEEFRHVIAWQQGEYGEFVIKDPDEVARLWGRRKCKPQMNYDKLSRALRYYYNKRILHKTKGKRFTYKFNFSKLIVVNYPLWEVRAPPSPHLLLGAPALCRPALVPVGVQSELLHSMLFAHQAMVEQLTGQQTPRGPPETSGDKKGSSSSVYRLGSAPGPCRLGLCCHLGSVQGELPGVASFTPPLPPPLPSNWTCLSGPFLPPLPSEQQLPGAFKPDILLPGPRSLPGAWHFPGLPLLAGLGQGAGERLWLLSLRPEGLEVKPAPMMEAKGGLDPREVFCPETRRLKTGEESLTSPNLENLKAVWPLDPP
How it was run: as §1

ETS2 = molecular target: T3, ETS2 (Homo sapiens, UniProt P15036 1-469)
T3 sequence: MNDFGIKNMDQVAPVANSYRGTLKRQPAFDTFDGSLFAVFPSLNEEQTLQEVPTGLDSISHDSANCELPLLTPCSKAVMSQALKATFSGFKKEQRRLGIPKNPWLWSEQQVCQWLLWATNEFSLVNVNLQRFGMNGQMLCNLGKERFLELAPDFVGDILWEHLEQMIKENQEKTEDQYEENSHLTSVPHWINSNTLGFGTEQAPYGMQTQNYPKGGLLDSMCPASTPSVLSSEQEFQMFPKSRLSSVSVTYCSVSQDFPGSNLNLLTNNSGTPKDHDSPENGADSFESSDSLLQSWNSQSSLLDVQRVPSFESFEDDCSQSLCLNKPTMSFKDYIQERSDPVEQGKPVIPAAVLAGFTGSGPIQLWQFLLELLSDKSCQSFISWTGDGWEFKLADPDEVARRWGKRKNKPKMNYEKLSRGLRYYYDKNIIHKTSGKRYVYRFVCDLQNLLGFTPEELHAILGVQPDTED
How it was run: as §1

SPDEF = molecular target: T4, SPDEF (Homo sapiens, UniProt O95238 1-335)
T4 sequence: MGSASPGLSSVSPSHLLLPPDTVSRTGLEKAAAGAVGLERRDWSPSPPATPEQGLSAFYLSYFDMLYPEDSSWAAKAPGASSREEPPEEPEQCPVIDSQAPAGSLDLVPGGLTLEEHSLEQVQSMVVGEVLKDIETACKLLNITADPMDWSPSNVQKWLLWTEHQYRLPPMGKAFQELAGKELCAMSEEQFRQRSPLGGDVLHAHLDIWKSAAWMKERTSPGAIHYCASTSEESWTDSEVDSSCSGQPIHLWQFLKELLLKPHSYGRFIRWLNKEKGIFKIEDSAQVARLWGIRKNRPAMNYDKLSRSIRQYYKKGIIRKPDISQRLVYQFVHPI
How it was run: as §1

ETV7 = molecular target: T5, ETV7 (Homo sapiens, UniProt Q9Y603 1-341)
T5 sequence: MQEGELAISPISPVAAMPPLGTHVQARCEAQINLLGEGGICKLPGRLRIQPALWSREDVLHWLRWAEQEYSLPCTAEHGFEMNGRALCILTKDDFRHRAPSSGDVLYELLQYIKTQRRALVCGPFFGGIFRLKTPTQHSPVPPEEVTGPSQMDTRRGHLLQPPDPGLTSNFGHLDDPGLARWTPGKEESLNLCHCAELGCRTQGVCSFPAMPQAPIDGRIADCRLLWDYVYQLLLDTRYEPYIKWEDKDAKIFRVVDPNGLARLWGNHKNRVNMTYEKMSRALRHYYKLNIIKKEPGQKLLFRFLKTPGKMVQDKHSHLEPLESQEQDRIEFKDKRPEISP
How it was run: as §1

ELF5 = molecular target: T6, ELF5 (Homo sapiens, UniProt Q9UKW6-2 1-255)
T6 sequence: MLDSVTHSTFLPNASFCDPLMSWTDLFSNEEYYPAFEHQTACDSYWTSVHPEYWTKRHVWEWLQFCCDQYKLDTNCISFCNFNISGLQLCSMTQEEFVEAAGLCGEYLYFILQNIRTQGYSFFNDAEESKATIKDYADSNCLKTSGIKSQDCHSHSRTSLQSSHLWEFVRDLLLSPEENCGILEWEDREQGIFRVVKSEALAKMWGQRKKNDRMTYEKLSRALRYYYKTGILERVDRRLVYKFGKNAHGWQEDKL
How it was run: as §1

ETV3 = molecular target: T7, ETV3 (Homo sapiens, UniProt P41162-2 1-143)
T7 sequence: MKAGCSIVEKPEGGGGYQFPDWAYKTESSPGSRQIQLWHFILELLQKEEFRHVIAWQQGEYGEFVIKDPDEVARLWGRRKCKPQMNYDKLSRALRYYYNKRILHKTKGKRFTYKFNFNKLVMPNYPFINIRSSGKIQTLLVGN
How it was run: as §1

ETV6 = ETV6 (Homo sapiens, UniProt P41212 1-452)
How it was run: as §1

ETV6, sequence (P41212 whole entry): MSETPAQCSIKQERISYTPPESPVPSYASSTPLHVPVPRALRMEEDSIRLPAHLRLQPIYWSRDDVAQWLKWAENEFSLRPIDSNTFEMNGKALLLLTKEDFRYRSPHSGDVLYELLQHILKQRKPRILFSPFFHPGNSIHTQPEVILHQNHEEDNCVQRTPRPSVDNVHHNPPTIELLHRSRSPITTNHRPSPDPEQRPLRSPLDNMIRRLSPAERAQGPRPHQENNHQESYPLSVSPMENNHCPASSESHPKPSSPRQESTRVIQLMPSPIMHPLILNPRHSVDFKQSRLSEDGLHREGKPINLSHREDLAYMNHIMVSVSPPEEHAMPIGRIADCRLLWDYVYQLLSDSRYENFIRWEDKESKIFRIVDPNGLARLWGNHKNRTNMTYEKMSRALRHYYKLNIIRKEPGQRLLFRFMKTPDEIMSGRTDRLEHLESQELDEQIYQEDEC

With CCGCCC as the sequence, how does the binding signal (ERF) read?
The binding signal was 1.21 fold enrichment (6-mer frequency, TF over GST control).

And the binding signal (ETV3L)?
Its binding signal is 1.36 fold enrichment (6-mer frequency, TF over GST control).

And the binding signal (ETS2)?
The binding signal was 1.29 fold enrichment (6-mer frequency, TF over GST control).

What about the binding signal (SPDEF) of the same sequence?
The binding signal was 1.27 fold enrichment (6-mer frequency, TF over GST control).

And the binding signal (ETV7)?
The binding signal was 1.19 fold enrichment (6-mer frequency, TF over GST control).

And the binding signal (ELF5)?
The binding signal was 1.38 fold enrichment (6-mer frequency, TF over GST control).

And the binding signal (ETV3)?
Its binding signal is 1.36 fold enrichment (6-mer frequency, TF over GST control).

What about the binding signal (ETV6) of the same sequence?
Its binding signal is 1.39 fold enrichment (6-mer frequency, TF over GST control).

What does the source list for AGTATC?
binding signal (ERF): 1.12 fold enrichment (6-mer frequency, TF over GST control); binding signal (ETV3L): 1.09 fold enrichment (6-mer frequency, TF over GST control); binding signal (ETS2): 1.18 fold enrichment (6-mer frequency, TF over GST control); binding signal (SPDEF): 1.14 fold enrichment (6-mer frequency, TF over GST control); binding signal (ETV7): 1.13 fold enrichment (6-mer frequency, TF over GST control); binding signal (ELF5): 1.23 fold enrichment (6-mer frequency, TF over GST control); binding signal (ETV3): 1.13 fold enrichment (6-mer frequency, TF over GST control); binding signal (ETV6): 1.19 fold enrichment (6-mer frequency, TF over GST control)

For TAAGCT, which binding signal (ERF) is on record?
Its binding signal is 1.39 fold enrichment (6-mer frequency, TF over GST control).

What about the binding signal (ETV3L) of the same sequence?
Its binding signal is 1.25 fold enrichment (6-mer frequency, TF over GST control).

And the binding signal (ETS2)?
Its binding signal is 1.13 fold enrichment (6-mer frequency, TF over GST control).

What about the binding signal (SPDEF) of the same sequence?
The binding signal was 1.11 fold enrichment (6-mer frequency, TF over GST control).

What about the binding signal (ETV7) of the same sequence?
The binding signal was 1.3 fold enrichment (6-mer frequency, TF over GST control).

What about the binding signal (ELF5) of the same sequence?
The binding signal was 1.04 fold enrichment (6-mer frequency, TF over GST control).

And the binding signal (ETV3)?
Its binding signal is 1.2 fold enrichment (6-mer frequency, TF over GST control).

What about the binding signal (ETV6) of the same sequence?
The binding signal was 1.15 fold enrichment (6-mer frequency, TF over GST control).

How did the binding signal (ERF) turn out when TTTCCT was run?
Its binding signal is 2.28 fold enrichment (6-mer frequency, TF over GST control).

And the binding signal (ETV3L)?
Its binding signal is 2.43 fold enrichment (6-mer frequency, TF over GST control).

What about the binding signal (ETS2) of the same sequence?
Its binding signal is 2.44 fold enrichment (6-mer frequency, TF over GST control).

What about the binding signal (SPDEF) of the same sequence?
Its binding signal is 2.34 fold enrichment (6-mer frequency, TF over GST control).

What about the binding signal (ETV7) of the same sequence?
Its binding signal is 2.31 fold enrichment (6-mer frequency, TF over GST control).

And the binding signal (ELF5)?
Its binding signal is 4.16 fold enrichment (6-mer frequency, TF over GST control).

What about the binding signal (ETV3) of the same sequence?
The binding signal was 2.73 fold enrichment (6-mer frequency, TF over GST control).

And the binding signal (ETV6)?
The binding signal was 2.86 fold enrichment (6-mer frequency, TF over GST control).

Which binding signal (ERF) does the source give for ACCTGG here?
Its binding signal is 1.17 fold enrichment (6-mer frequency, TF over GST control).

And the binding signal (ETV3L)?
The binding signal was 1.33 fold enrichment (6-mer frequency, TF over GST control).

And the binding signal (ETS2)?
Its binding signal is 1.26 fold enrichment (6-mer frequency, TF over GST control).

What about the binding signal (SPDEF) of the same sequence?
The binding signal was 1.2 fold enrichment (6-mer frequency, TF over GST control).

And the binding signal (ETV7)?
Its binding signal is 1.29 fold enrichment (6-mer frequency, TF over GST control).

And the binding signal (ELF5)?
Its binding signal is 1.19 fold enrichment (6-mer frequency, TF over GST control).

What about the binding signal (ETV3) of the same sequence?
The binding signal was 1.21 fold enrichment (6-mer frequency, TF over GST control).

What about the binding signal (ETV6) of the same sequence?
Its binding signal is 1.28 fold enrichment (6-mer frequency, TF over GST control).

For AAAGGT, which binding signal (ERF) is on record?
The binding signal was 1.07 fold enrichment (6-mer frequency, TF over GST control).

And the binding signal (ETV3L)?
The binding signal was 1.03 fold enrichment (6-mer frequency, TF over GST control).

What about the binding signal (ETS2) of the same sequence?
Its binding signal is 1.04 fold enrichment (6-mer frequency, TF over GST control).

What about the binding signal (SPDEF) of the same sequence?
Its binding signal is 1.11 fold enrichment (6-mer frequency, TF over GST control).

And the binding signal (ETV7)?
The binding signal was 1.07 fold enrichment (6-mer frequency, TF over GST control).

What about the binding signal (ELF5) of the same sequence?
Its binding signal is 1.01 fold enrichment (6-mer frequency, TF over GST control).

What about the binding signal (ETV3) of the same sequence?
Its binding signal is 1.05 fold enrichment (6-mer frequency, TF over GST control).

And the binding signal (ETV6)?
Its binding signal is 1.11 fold enrichment (6-mer frequency, TF over GST control).

From publication PMC7862700, “An all-to-all approach to the identification of sequence-specific readers for epigenetic DNA modifications on cytosine”
